Most compounds without a hit are left out; they make up all but 5.9% or so of the library.
GAA850 FXN act: increases GAA850 frataxin promoter reporter activity; HEK293 lucGAA850 FXN promoter luciferase reporter, 24 h; percent of 10 µM SAHA response; activation, % at 6 µM; 360,000 compounds, 0.56% hits;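 active means activation above the average of all compounds screened plus 3 SD, cutoff fixed separately per campaign, cut at about 7.5% in these data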;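 further: 0% = DMSO wells and 100% = 10 µM SAHA wells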
HSP90 inh: HSP90 refolding inhibition in rabbit reticulocyte lysate; luciferase refolding luminescence, 3 h; inhibition, % at 5.6 µM; 290,000 compounds, 0.91% hits; AID 1789;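 active means inhibition above the screen-wide mean plus 3 SD, computed separately per campaign, cut at about 16% in these data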;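 further: 0% = DMSO wells and 100% = 60 µM geldanamycin wells; inhibitors lower the luminescence because luciferase stays unfolded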
HSF-1 act: increases HSF-1 driven luciferase reporter signal. NIH3T3-HGL HSF-1 luciferase reporter, MG132, 8 h; 100% = twice DMSO control signal. activation, % at 9 µM. 300,000 compounds, 1.7% hits. AID 504408;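 active means mean replicate activation of at least 50% with a set share of replicates each reaching 50%; inconclusive means only one of those two conditions met; inactive means mean below 50% and too few replicates reaching it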;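 further: 0% = median of the neutral control wells and 100% = twice that signal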
HSF1 inh: HSF1 inhibition. NIH3T3-HGL HSE-luciferase, MG132-induced, luminescence 8 h; active compounds read low. activity change, negative = inhibition, % at 7.5 µM (by protocol). 300,000 compounds, 0.77% hits;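 active means more than half of replicate wells show activity change below -50%, luminescence cut by over half; inconclusive means some wells, but at most half, below -50%; inactive means no replicate well below -50%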;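 further: luciferase reports HSF-1 transcriptional activity via heat shock element; 0% = median of DMSO wells and -100% = zero luminescence signal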
NR0B1 inh: NR0B1 (DAX1) inhibition. P51843. HEK293 Gal4-DAX1 luciferase reporter, luminescence. inhibition, % at 6.75 µM. 340,000 compounds, 0.99% hits. AID 504766;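 active means inhibition above the mean over all tested compounds plus 3 SD, cut at about 4.2% in these data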;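 further: 0% = DAX1-transfected cells with DMSO and 100% = empty-vector control cells with DMSO; inhibition shows as a rise in luminescence from relieved DAX1 repression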
AHR act: activates the human aryl hydrocarbon receptor | P35869 | AHR-responsive luciferase reporter cells, luminescence | activation, % at 5 µM | 320,000 compounds, 2.5% hits; in the data active means activation above about 47%;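 further: 0% = vehicle wells and 100% = reference agonist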
Target sequence (P35869 whole entry, looked up): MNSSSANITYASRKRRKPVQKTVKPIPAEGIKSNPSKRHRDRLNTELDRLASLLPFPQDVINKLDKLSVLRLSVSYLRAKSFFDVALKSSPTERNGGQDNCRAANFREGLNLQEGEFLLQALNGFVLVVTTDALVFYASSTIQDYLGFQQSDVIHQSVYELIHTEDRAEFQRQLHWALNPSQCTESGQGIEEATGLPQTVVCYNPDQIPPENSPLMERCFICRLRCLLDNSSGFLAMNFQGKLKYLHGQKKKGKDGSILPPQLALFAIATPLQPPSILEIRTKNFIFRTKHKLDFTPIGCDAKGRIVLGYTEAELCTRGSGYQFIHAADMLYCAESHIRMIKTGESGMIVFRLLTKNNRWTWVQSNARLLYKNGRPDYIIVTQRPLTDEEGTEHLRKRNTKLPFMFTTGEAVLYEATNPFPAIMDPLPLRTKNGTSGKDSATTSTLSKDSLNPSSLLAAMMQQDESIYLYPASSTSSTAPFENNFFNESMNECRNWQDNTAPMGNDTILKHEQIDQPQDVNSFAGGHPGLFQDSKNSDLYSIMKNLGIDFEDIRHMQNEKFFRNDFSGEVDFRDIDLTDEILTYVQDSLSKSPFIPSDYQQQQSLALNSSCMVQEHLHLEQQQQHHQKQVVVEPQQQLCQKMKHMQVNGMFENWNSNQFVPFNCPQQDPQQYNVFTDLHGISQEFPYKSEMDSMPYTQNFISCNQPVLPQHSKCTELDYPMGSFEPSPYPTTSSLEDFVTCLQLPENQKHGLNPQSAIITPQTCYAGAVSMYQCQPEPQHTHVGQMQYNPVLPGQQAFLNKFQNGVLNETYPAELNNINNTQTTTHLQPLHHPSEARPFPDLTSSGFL
Starred values were filed as active, the others as inactive; ? = inconclusive; nt = no result given.

SMILES	GAA850 FXN act	HSP90 inh	HSF-1 act	HSF1 inh	NR0B1 inh	AHR act
O=C(NC(=S)N1CCCC(C(F)(F)F)C1)c1ccc(F)cc1 (stereo unspecified)	1	1	6	-5	1	-2
Cn1c(=O)oc2cc(S(=O)(=O)N3CCC(C(=O)NCc4ccccc4)CC3)ccc21	2	4	-2	-9	-1	-2
CCCC(=O)Nc1nc2ccc(OCC)cc2s1	2	-2	36	20	0	20
COc1cc(/C=N\Nc2nc3ccccc3o2)cc(OC)c1OC	-2	-1	25	12	1	12
CCCS(=O)(=O)c1nnnn1-c1cccc(OC)c1	0	1	-95	-95*	-1	1
COC(=O)N/N=C/c1cn(Cc2c(Cl)cccc2Cl)c2ccccc12	-1	2	-13	-12	-1	64*
O=C(Nc1ccn(CCCN2CCN(Cc3ccc(F)cc3)CC2)c(=O)n1)OCc1ccccc1	1	nt	nt	nt	0	nt
Cc1ccccc1C(=O)Nc1cc(NC(=O)c2ccccc2C)cc(C(=O)O)c1	2	-3	2	-5	2	1
Cc1ccc(Nc2ncc3c(n2)CC(C)(C)CC3=O)cc1	1	0	21	8	6.0*	25
COC(C(=O)N/N=C(\C)CC(=O)Nc1ccc(Cl)cc1C)c1ccccc1 (stereo unspecified)	-1	5	122*	79	1	6
CCOc1nc(SC(C(C)=O)C(=O)Nc2ccccc2)nc(N(C)C)n1 (stereo unspecified)	0	-3	56*	34	0	4
O=C(OCn1ncc(Cl)c(Cl)c1=O)c1ccc(F)cc1	nt	-4	-94	-94*	nt	0
CCCNC(=O)C[C@H]1C[C@H]2c3cc(NC(=O)Nc4ccc(F)cc4)ccc3O[C@H]2[C@@H](CO)O1	-1	nt	nt	nt	1	nt
Cc1ccc2nc(Cl)c(/C=C/C(=O)c3ccco3)cc2c1	5	0	47	30	1	-1
O=C(NC1CCCC1)C1CCN(S(=O)(=O)c2ccccc2)CC1	0	-2	-13	-4	0	3
Cn1nccc1C(=O)N(CCN1CCCCC1)CC1CCCN(C2CCCC2)C1 (stereo unspecified)	3	-4	8	-1	0	1
CNC(=O)c1nnsc1S(=O)c1ccc(Cl)cc1 (stereo unspecified)	-15	2	73*	63	-1	nt
Cc1cccc(-c2ccc3c(c2)C2CC3CCN2C)c1 (stereo unspecified)	-2	nt	nt	nt	-1	nt
Fc1cccc(-c2nnn3c2nc(Cl)c2ccccc23)c1	4	6	454*	356	4	nt
OCC[C@H]1C[C@H](O)[C@@H](O)[C@@]2(Cc3ccccc3O2)O1	0	nt	nt	nt	0	2
COc1ccc(NC(=O)C2(C)CCN2CC2CCCCC2)cc1OC (stereo unspecified)	5	nt	nt	nt	nt	nt
COCC(=O)Nc1cc(C)cn(Cc2ccc(F)cc2)c1=O	0	2	0	-4	1	-1
Cc1nc2ccccc2nc(=O)c1NNc1ccccc1	2	-4	65*	19	1	nt
COc1ccc(-c2ccc3oc(-c4ccc(OC)cc4)c(C#CCCO)c3c2)cc1	-4	nt	21	8	1	6
Cc1cccc(-c2cc3nc(C)cc(C)n3n2)c1	6	3	60*	33	1	43
SMILES	GAA850 FXN act	HSP90 inh	HSF-1 act	HSF1 inh	NR0B1 inh	AHR act
Cc1ccc(N(CCCCN2C(=O)c3ccccc3C2=O)C(=O)c2cccc([N+](=O)[O-])c2)cc1	3	2	70*	35	-1	-2
C=CCc1c(C)nc(C)nc1N/N=C/c1ccc(N(C)C)cc1	1	-2	8	2	0	79*
CC1(C(=O)NS(=O)(=O)c2cccc(Cl)c2)CCN1C(=O)c1ccccc1 (stereo unspecified)	0	nt	nt	nt	nt	nt
CN1CCN(Cc2c(O)ccc3cc(Br)ccc23)CC1	nt	-3	134*	112	nt	1
O=C(NC(=S)Nc1cc([N+](=O)[O-])ccc1O)c1ccc2c(c1)OCO2	-1	10	22	9	1	71*
CC(/C=N/n1cnnc1)=C\c1ccccc1	0	0	-12	-7	0	0
O=C(Nc1ccc(Cl)c(Cl)c1)c1ccc(Cn2cc(Cl)cn2)cc1	6	-1	72*	40	1	nt
COc1ccccc1N1CCN(C(c2ccc(N(C)C)cc2)c2nnnn2CCc2ccccc2)CC1 (stereo unspecified)	1	-3	-78	-72*	0	8
COc1ccc(-c2cn3cc(C(F)(F)F)cc(Cl)c3n2)cc1	0	-4	17	9	3	52*
CCC(C)[C@H](NC(=O)NCc1ccccc1)C(=O)O (stereo partly specified)	-1	-1	4	-6	2	-3
COc1ccc(-c2oc3cc(O)c(OC)c(O)c3c(=O)c2OC)cc1O	-3	nt	nt	nt	-1	nt
CC(=O)Nc1cccc(/C(C)=N/Nc2nc3ccccc3s2)c1	3	-5	46	37	3	61*
CNc1nc(-c2ccc3c(c2)CCN3C(=O)c2cccc(F)c2)cs1	-5	11	5	-1	0	7
C=C(C)Cn1cnc2c(oc3nc4c(cc32)CCCC4)c1=O	2	0	44	9	6.6*	-3
O=[N+]([O-])c1cc(Br)ccc1C[n+]1ccccc1	-1	nt	nt	nt	0	nt
CCOc1ccccc1C(=O)NCC(=O)OCC(=O)N1CCCC1	-2	nt	nt	nt	3	-1
CN1c2ccsc2/C(=N/Nc2ccccc2)CS1(=O)=O	5	8	46	38	0	74*
COc1ccc(-c2nn(-c3ccccc3)cc2CO)cc1OC	-1	2	22	1	2	51*
c1ccc(-c2noc(-c3cccnc3)n2)nc1	-1	2	3	5	1	-6
CC(C)(C)c1ccc(C(=O)Nc2ccc([N+](=O)[O-])cn2)cc1	4	-4	54*	38	0	0
COC(=O)N/N=C\c1ccc(OC/C=C/c2ccccc2)c(OC)c1	1	3	16	3	1	51*
COc1cc(NC(=O)C2CCCCC2)c(OC)cc1NC(=O)c1ccccc1	-1	-2	20	3	-1	54*
COc1ccc2nc(NC(=O)C3CSC4(C)CCC(=O)N34)sc2c1 (stereo unspecified)	2	nt	16	4	2	5
O=C(O)C1CC(c2ccccc2)=Nc2ccccc2S1 (stereo unspecified)	4	2	3	1	3	53*
COc1ccc(OC)c(N(CCN2C(=O)c3ccccc3C2=O)C(=O)CCl)c1	-7	nt	nt	nt	-1	nt
Cc1ccn2c(=O)nc(SCC(=O)N3N=C(c4cccs4)CC3c3ccc(F)cc3)nc2c1 (stereo unspecified)	-4	nt	16	3	-1	2
N#Cc1nc(-c2cccc3ccccc23)oc1NCCN1CCCCC1	1	-2	70*	55	1	19
C[C@H]1CN([C@@H](C)CO)C(=O)CCCn2nncc2CO[C@@H]1CN(C)C(=O)c1ccncc1	-2	nt	nt	nt	2	nt

Screening data (PubChem)
